Laboratory results taken from PubChem BioAssay AID493085 (Broad Institute, 2011).
Hit rate of the full screen: of about 2,400 compounds, about 360 (15%) were called active. About 5% were inconclusive and are not listed.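 The calls were made as follows: active = falling-signal curve with half-maximal concentration at or below ten times the top tested dose; inconclusive = flat fit at 30 to 70% inhibition, or poor fit; inactive = signal rise, flat within 30%, or potency beyond limit.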 The list is a sample of the results. Measured potencies and affinities stand elsewhere.

Assay: dox-induced RFP signal loss in R4-3T3 cells – cell-based, NIH3T3 R4, HSE-GFP and Tet-On RFP, cherry-pick, set 3, dose response (AID 493085);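 also: cells heat shocked 2 h at 42 °C with doxycycline to induce reporters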
Conditions: NIH3T3 R4 HSE-GFP/Tet-RFP reporter, fluorescence, 48 h; series mostly up to 19.5 µM

outcome, inactive:
COc1ccc(/C=N/NC(=O)CN(C)S(=O)(=O)c2ccc(NC(C)=O)cc2)cc1, COc1cc2cc(CN(C(=O)NC3CCCCC3)C3CCCC3)c(=O)[nH]c2cc1OC, CCOC(=O)c1c(C)n(C)c2ccc(OC)c(NC(=O)CN3CCSCC3)c12, COc1ccc(C(=O)C2CCCN(Cc3ccc(NC(C)=O)cc3)C2)cc1OC (configuration not stated), Nc1nc(Cl)nc2c1ncn2C1CC(O)C(CO)O1 (configuration not stated), Cc1oc(-c2cc3c(cc2Cl)OCO3)nc1CN1CCCC1c1ccc(F)cc1 (configuration not stated), Cc1c(Cl)cccc1NC(=O)CS(=O)(=O)c1ccccc1, CC(C)n1cc(/C=N/Nc2ccc(C(=O)O)cc2)c2ccccc21, CCOC(=O)N1CCN(C(=O)C2CCN(Cc3ccc(OC)cc3OC)CC2)CC1, COc1cccc(-c2cccc(NC(=O)C3CCN(Cc4ccon4)CC3)c2)c1, Cc1ccnc(NS(=O)(=O)c2ccc(NC(=O)COc3ccccc3)cc2)n1, Cc1nc(C(=O)NNC(=O)c2cccc(Cl)c2)c(C(F)(F)F)o1, O=C(Cc1ccccc1)Nc1nc2ccccc2s1, O=C(COc1ccccc1C(=O)O)Nc1ccc(SC(F)F)cc1, N/C(CC(=O)Nc1ccc(F)cc1)=N\O, Cc1ccccc1C(=O)Nc1nnc(CC(=O)N/N=C/c2ccco2)s1, Cc1cc(C)nc(NC(=O)COc2cc(Cl)cc(Cl)c2)n1, COc1cccc(CC(=O)N[C@@H](CCSC)c2nc3ccccc3[nH]2)c1, CCOc1ccc(N=C(NN)c2ccc3ccccc3n2)cc1, Cc1ccc(S(=O)(=O)c2ccc(Oc3ccccc3)cc2)cc1, O=[N+]([O-])c1ccccc1Nc1cccnc1, O=C(NCc1ccccc1)C1CCCN(S(=O)(=O)c2cccc3nsnc23)C1 (configuration not stated), Nc1nc(NCc2ccco2)nc(NC2CCCCC2)c1[N+](=O)[O-], Cc1nc2sc3c(NCc4ccco4)ncnc3c2c2c1COC(C)(C)C2, CC(C)CCc1c(O)nc(SCC(=O)N2CCCCCC2)[nH]c1=O, O=C(O)COc1ccc(/C=N/NC(=O)c2ccccc2Br)cc1, CCCc1cc(=O)oc2cc(C)cc(OCC(=O)NCCCn3ccnc3)c12, O=C(CC(Nc1ccccc1Cl)C(=O)OCC(=O)c1cccs1)c1ccccc1 (configuration not stated), COc1ccc2oc(=O)c(N3C(=O)c4ccccc4C3=O)cc2c1, CC1(C)CC(NCc2ccc3c(c2)OCO3)CCO1 (configuration not stated), COc1cc(C2NC(=O)NC(C)=C2C(=O)OCC2CCCO2)ccc1O (configuration not stated), CCC1CCCCN1C(=O)c1cc2c(=O)n3cccc(C)c3nc2s1 (configuration not stated), CN(C)c1ccc(C2Nc3ccccc3C(=O)N2CCCN2CCOCC2)cc1 (configuration not stated), NC(=O)C1CCN(CC(=O)Nc2nc(-c3ccccc3)cs2)CC1, O=C(c1c(F)cccc1F)N1CCN(c2ccccc2F)CC1, Cc1cc(C(=O)NC2CCCN(Cc3ccc(Cl)cc3)C2)n(C)n1 (configuration not stated), O=Cc1ccc(OC(=O)Cc2ccc(F)cc2)cc1, CC(=NCCc1ccccc1)C1=C(O)CSC1=O, COc1ccc(CNC(=O)C(=O)c2cn(CC(=O)N3CCOCC3)c3ccccc23)cc1, CC(=O)Nc1ccc(NC(=O)CSc2cn(CC(=O)N3CCOCC3)c3ccccc23)cc1, Cc1ccc(N2C(=O)c3ccccc3C2Nc2ccccc2F)nc1 (configuration not stated), N#Cc1c(NC(=O)CSc2ncccn2)oc(-c2ccccc2)c1-c1ccccc1, Cc1ccc([N+](=O)[O-])cc1NC(=O)CSc1n[nH]c(-c2cccnc2)n1, CC(C)(C)OC(=O)C1C(=O)CC(C)(O)C(C(=O)OC(C)(C)C)C1c1cccnc1 (configuration not stated), CCC(=O)N1CCc2cc(S(=O)(=O)NCCC(=O)Nc3ccccc3C)ccc21, Cc1onc(-c2ccccc2)c1C(=O)Nc1sc2c(c1C(N)=O)CCC2, C/C(CC(=O)Nc1ccc(N(C)C)cc1)=N\NC(=O)Cc1csc(N)n1, OC(COc1c(F)cc(Br)cc1F)CN1CCN(c2ccc(F)cc2)CC1 (configuration not stated), COc1cccc(NC(=S)N(CCC(C)C)C2CCN(C(C)=O)CC2)c1, O=C1CCC(=O)N1CNc1ccccn1, CCn1c(=O)c(C(=O)Nc2ccccc2F)c(O)c2ccccc21, Cn1c(C(=O)NN)cc2cc(OCc3ccccc3)ccc21, COc1ccc(N2CC(C(=O)Nc3nnc(C4CCCCC4)s3)CC2=O)cc1 (configuration not stated), COc1ccc2nc(NC(=O)CN3CCOCC3)sc2c1, O=C(c1ccc(F)cc1)N1CCCC(N2CCN(Cc3ccc4c(c3)OCO4)CC2)C1 (configuration not stated), COc1nc(-c2ccccc2)c2cc(Br)ccc2n1, COc1ccc(OC(C)C(=O)N2CCC(C)CC2)cc1 (configuration not stated), CCOC(=O)c1ccc(NC(=O)Oc2ccccc2)cc1, CCOC(=O)c1ccc(NC(=S)Nc2ccccc2N)cc1, COc1ccc(-n2c(-c3ccc(F)cc3)cnc2SCC(=O)NCc2ccco2)cc1, Cc1cc2cc(CCNC(=O)C(=O)c3c[nH]c4ccccc34)c(=O)[nH]c2cc1C, CC(c1ccccc1)N1CCN(C(=O)CCl)CC1 (configuration not stated), O=C(Nc1ccc(Cl)cn1)c1ccc2c(Cl)c3c(nc2c1)CCC3, CC(=O)COc1ccccc1OC(=O)c1ccco1, O=C(CSc1ccccc1)Nc1cccc(NC(=O)c2ccco2)c1, N/C(=N\c1nc2ccccc2o1)NC(=O)c1ccc(Cl)cc1, Cc1nnc(N2C(=O)c3cccc4cccc(c34)C2=O)s1, COc1cccc(NC(=O)N2CCCC2C(=O)NC(C)C)c1 (configuration not stated), COc1nn(-c2ccccc2)c(=O)c(Cl)c1Cl, CCOC(=O)c1cnn(-c2ccccc2)c1-n1cccc1, O=C(C1CCC(CNS(=O)(=O)c2cccc3cccnc23)CC1)N1CCCC1 (configuration not stated), COc1c([N+](=O)[O-])c(=O)oc2ccccc12, CCC(=O)Nc1c(-c2ccc(Cl)cc2)c(=O)c2ccccc2n1C, CCOc1c(C)cc(S(=O)(=O)NCc2cccnc2)c(C)c1C, Cc1ccc(C(=O)Nc2ccc(C(=O)O)cc2NC(=O)c2ccc(C)cc2)cc1, CCOc1ccc(OCc2cccc(C(=O)O)c2)cc1, COc1ccc(C(=O)Nc2ccc(OCc3ccccc3)cc2)cc1[N+](=O)[O-], CCCCN(C)C(=O)CCC(=O)Nc1ccc2nc(N3CCN(C)CC3)cc(C)c2c1, CC(C)CC(NC(=O)C1CCCN1C(=O)[C@@H](C)NC(=O)OCc1ccccc1)C(=O)NCC(N)=O (some centres not stated), CC(=O)c1ccc(NC(=O)C(C)n2nc(-c3ccccc3)c3cc(Cl)ccc32)cc1 (configuration not stated), CC1Cc2ccccc2N1C(=O)C12CCC(C)(C(=O)C1)C2(C)C (configuration not stated), O=S(=O)(/N=C(/c1ccccc1Cl)N1CCOCC1)c1ccccc1, O=C(c1cc(Cl)ccc1Cl)N1CCOCC1, COc1cc(SC)ccc1C(=O)NCC1CCCO1 (configuration not stated), COCC(C)NC(=O)c1ccc2nc(-c3ccccc3)c(-c3ccccc3)nc2c1 (configuration not stated), CCn1cc(S(=O)(=O)Nc2ccc3c(c2)OCCO3)cn1, Cc1nc(SCC(=O)NCC2CCCO2)[nH]c(=O)c1C (configuration not stated), O=C(N1CCCCC1)N1CCN(S(=O)(=O)c2ccccc2)CC1, O=C(Cc1ccccc1F)Nc1ccc(S(=O)(=O)N2CCCCC2)cc1, C=CCNC(=S)Nc1sc2c(c1C#N)CCCC2, CCOc1ccc(NC(=S)N(CCc2ccncc2)C(C)C)cc1, Cc1ccc([N+](=O)[O-])c(OCCCN2CCC(Cc3ccccc3)CC2)c1, O=C(OCn1ncc(Cl)c(Cl)c1=O)c1ccccc1Cl, COc1cc(NC(=O)Cn2ncc(Cl)c(Cl)c2=O)c(C)cc1[N+](=O)[O-], CCCNC(=O)NC1C(NC(=O)NCCC)N(C)C(=O)N1C (configuration not stated), CCc1ccc(NC(=O)C2C3CCC(O3)C2C(=O)O)cc1 (configuration not stated), Cc1ccc(S(=O)(=O)N(C)c2ccccc2C(=O)NC2CCCC2)cc1, S=c1[nH]nc(-c2cnccn2)n1-c1ccccc1, Cc1ccc(NC(=O)COC(=O)Cn2cnc3ccccc32)cc1S(=O)(=O)N(C)C, CC(C)c1ccc(/C=N/Nc2ccc(C(=O)O)cc2)cc1, O=C(Nc1ccc2[nH]ncc2c1)c1ccccc1Cl, O=C(O)c1ccc(N/N=C/c2ccc(OC(=O)c3ccccc3Cl)cc2)cc1, N#C/C(=C\Nc1ccc2cn[nH]c2c1)c1nc(-c2ccccc2)cs1, CCOC(=O)c1ccc(Cl)c(NC(=O)c2cccnc2)c1, CCc1ccc(NC(=O)CSc2ccc(-c3cccnc3)nn2)cc1, O=C(NC(=S)Nc1ccc2oc(=O)ccc2c1)c1cc2ccccc2o1, Cc1ccc(NC(=O)c2cc(NC(=O)c3ccco3)ccc2N2CCOCC2)cc1, O=c1c2c3c(sc2nc(NCCOCCO)n1Cc1ccco1)CCCCC3, COc1ccc(NC(=O)c2cc3cc(OC)ccc3oc2=N)cc1, COc1cccc(/C=C/C(=O)NCc2ccc3c(c2)OCO3)c1, Cc1cccc(NC(=O)c2sc(-c3ccccc3)nc2-c2ccc([N+](=O)[O-])cc2)c1, CCOC(=O)/C(C#N)=C/c1cc(C)n(-c2ccccc2)c1C
